# Records with an inconclusive call do not appear. Entries that show only a call come without a potency. Calls of active or inactive are those of the source. Unless noted, calls come from the whole dose curve; as a rule, active = well fitted curve in the direction sought with a large enough effect; inconclusive = small, poorly fitted or top-dose-only effect, or another doubt; inactive = no such curve, though single readings can be large; an effect the other way counts as inactive or inconclusive.
# Legend:
# [1] = NCATS anti-infectives library activity on HEK293 viability as a counter-qHTS vs the C. elegans viability qHTS (AID 1745854); details: HEK293 viability counter-screen; series mostly up to 41.8 µM;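 note: HEK293 cells exposed to compounds for 24 hr before the viability read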
# Procedure, shortened: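 Counter-screen for cytotoxicity: HEK293, 24 hr, 37C, compounds up to 41.7 uM final (a dilution series, 1:5). Readout CellTiter-Glo luminescence, 10 min RT. Digitonin control, 83.3 uM final.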
# [2] = NCATS anti-infectives library activity on the primary C. elegans qHTS viability assay (AID 1745855; calls by dose curve; note: potency is the fitted concentration of half-maximal effect); details: C. elegans worm area imaging, day 7
# Procedure, shortened: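 GFP read-out by 488 nm laser cytometry at day 0, 3 and 7, gated on object perimeter, area and peak intensity, scored viability of PE254-GFP-FLuc worms exposed to compound in S medium with bacterial capsules at 21 °C.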
# [3] = molecular target: Glutathione peroxidase 1 (Homo sapiens) (UniProt P07203); assay: Primary qHTS Assay for Inhibitors of Recombinant Selenoprotein Glutathione Peroxidase 1 (GPX1) (AID 1845191); details: recombinant GPX1, GR-coupled NADPH fluorescence, 15 min; series mostly up to 48.8 µM; note: nearly all actives have a fitted effect of over 65% in size
# Chain of Glutathione peroxidase 1 (Homo sapiens) (P07203 whole entry, looked up): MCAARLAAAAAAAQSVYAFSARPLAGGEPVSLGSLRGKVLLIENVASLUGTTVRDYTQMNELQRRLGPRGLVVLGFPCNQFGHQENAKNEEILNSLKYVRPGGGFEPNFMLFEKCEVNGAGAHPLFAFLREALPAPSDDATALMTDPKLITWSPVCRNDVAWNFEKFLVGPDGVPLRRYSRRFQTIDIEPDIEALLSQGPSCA
# Procedure, shortened: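 GPX1 10 nM, GR 100 nM, GSH 1 mM, NADPH 0.5 mM, CHP 0.5 mM (final). 30-min cpd preincubation, RT. Ex340/Em450 read t=0, t=15 min.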
# [4] = molecular target: Phospholipid hydroperoxide glutathione peroxidase GPX4 (Homo sapiens) (UniProt P36969); assay: Primary qHTS Assay for Inhibitors of Recombinant Selenoprotein Glutathione Peroxidase 4 (GPX4) (AID 1845192); details: recombinant GPX4, GR-coupled NADPH fluorescence, 15 min; series mostly up to 50 µM; note: nearly all actives have a fitted effect of over 65% in size
# Chain of Phospholipid hydroperoxide glutathione peroxidase GPX4 (Homo sapiens) (P36969 whole entry, looked up): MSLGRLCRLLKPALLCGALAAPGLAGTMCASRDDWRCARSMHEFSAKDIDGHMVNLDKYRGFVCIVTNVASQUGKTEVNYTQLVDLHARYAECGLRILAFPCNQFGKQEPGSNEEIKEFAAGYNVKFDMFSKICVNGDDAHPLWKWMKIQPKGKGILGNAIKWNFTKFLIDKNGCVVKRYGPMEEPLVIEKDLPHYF
# Procedure, shortened: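 qHTS, GR-coupled: GPX4 200 nM + cpd 30 min RT → GSH 1 mM, NADPH 0.5 mM, GR 100 nM → CHP 0.5 mM start; fluor 340/450 at t0 and t15 min; no-enzyme wells as control.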
# [5] = molecular target: Metallo-beta-lactamase type 2 (Klebsiella pneumoniae) (UniProt C7C422); assay: qHTS to identify inhibitors of the New Delhi Metallo-beta-lactamase (NDM): assay validation screen against the NCATS LOPAC Collection (AID 1794843); details: NDM-1 enzyme, nitrocefin hydrolysis, absorbance 485 nm; series mostly up to 38.4 µM; note: potency is the fitted concentration of half-maximal effect
# Chain of Metallo-beta-lactamase type 2 (Klebsiella pneumoniae) (C7C422 whole entry, looked up): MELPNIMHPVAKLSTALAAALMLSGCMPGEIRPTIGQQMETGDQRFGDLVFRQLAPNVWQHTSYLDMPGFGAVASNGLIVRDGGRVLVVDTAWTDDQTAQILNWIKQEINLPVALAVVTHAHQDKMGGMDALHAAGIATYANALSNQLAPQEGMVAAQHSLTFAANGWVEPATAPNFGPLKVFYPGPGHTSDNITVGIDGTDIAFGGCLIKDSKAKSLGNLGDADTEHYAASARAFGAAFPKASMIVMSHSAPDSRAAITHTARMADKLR
# Procedure, shortened: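 Absorbance at 485 nm from nitrocefin turnover (50 uM solution added), read at plateau, gives the read-out. Compounds in DMSO were incubated first with 2 nM final NDM-1 in pH 7.0 HEPES buffer containing 1 uM ZnSO4 and 0.01% Tween20.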
# [6] = HepG2 viability counterscreen (readout 2: ATP content) against the NCATS DSHEA and TCM libraries (AID 1794840); details: ATP content luminescence; series mostly up to 27.3 µM
# Procedure, shortened: (§1)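 Same wells read twice: first fluorescence from cleaved GF-AFC substrate (25 uM final, 30 min, 37C) for live-cell protease, then CellTiter-Glo luminescence after 30 min at room temperature for ATP. HepG2 cells were exposed ~24 h to substances.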
# [7] = HepG2 viability counterscreen (readout 1: protease activity) against the NCATS DSHEA and TCM libraries (AID 1794841); details: qHTS concentration series; series mostly up to 27.3 µM;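 note: cells exposed to compounds for about 24 h before the protease read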
# Procedure, shortened: as §1
# [8] = Viability counterscreen for antagonist of constitutive androstane receptor (CAR) against the NCATS DSHEA and TCM libraries (AID 1794837); details: CAR reporter cell line viability counterscreen, qHTS; series mostly up to 40 µM;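 note: compound exposure lasted 24 h before viability reading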
# Procedure, shortened: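 Cells: HepG2 line carrying CYP2B6 reporter and hCAR, seeded and attached 5 h. Then pin-transferred test substances plus agonist CITCO at 48 uM final; 24 h incubation; fluorogenic viability reagent, 1 h.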
# [9] = Viability counterscreen for agonist of constitutive androstane receptor (CAR) against the NCATS DSHEA and TCM libraries (AID 1794838); details: HepG2 cell viability counterscreen, CAR agonist assay, co-treated with 0.75 µM CAR antagonist; series mostly up to 40 µM;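 note: HepG2 cells with CYP2B6 reporter and hCAR plus 0.75 µM PK11195 antagonist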
# Procedure, shortened: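 Cell health was measured as CellTiter-Fluor signal in HepG2-CYP2B6-hCAR cells treated for 24 h with substances alongside the hCAR antagonist PK11195 (0.75 uM final).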
# [10] = molecular target: Catechol O-methyltransferase (Homo sapiens) (UniProt P21964); assay: Confirmatory Screen for Target Class Profiling of Small Molecule Inhibitors of Methyltransferases (AID 1745852; calls by dose curve; note: potency is the fitted concentration of half-maximal effect); details: MTase-Glo luminescence, SAH detection, recombinant enzyme; measured here: COMT max response; stronger effect = lower value
# Chain of Catechol O-methyltransferase (Homo sapiens) (P21964 whole entry, looked up): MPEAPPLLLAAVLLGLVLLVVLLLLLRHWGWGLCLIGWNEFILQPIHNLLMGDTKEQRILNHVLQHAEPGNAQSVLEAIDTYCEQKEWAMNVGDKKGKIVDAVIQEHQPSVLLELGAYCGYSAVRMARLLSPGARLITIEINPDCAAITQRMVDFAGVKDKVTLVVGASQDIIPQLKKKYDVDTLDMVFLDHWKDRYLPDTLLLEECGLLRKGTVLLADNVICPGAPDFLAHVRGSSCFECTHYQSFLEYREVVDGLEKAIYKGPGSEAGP
# [11] = molecular target: Guanidinoacetate N-methyltransferase (Homo sapiens) (UniProt Q14353); assay: as above; details: MTase-Glo luminescence, SAH detection, recombinant enzyme; activity change, negative = inhibition: at 57.3 µM (top of the series)
# [12] = molecular target: Nicotinamide N-methyltransferase (Homo sapiens) (UniProt P40261); assay: as above; details: MTase-Glo luminescence, SAH detection, recombinant enzyme; measured here: NNMT max response; stronger effect = lower value
# Chain of Nicotinamide N-methyltransferase (Homo sapiens) (P40261 whole entry, looked up): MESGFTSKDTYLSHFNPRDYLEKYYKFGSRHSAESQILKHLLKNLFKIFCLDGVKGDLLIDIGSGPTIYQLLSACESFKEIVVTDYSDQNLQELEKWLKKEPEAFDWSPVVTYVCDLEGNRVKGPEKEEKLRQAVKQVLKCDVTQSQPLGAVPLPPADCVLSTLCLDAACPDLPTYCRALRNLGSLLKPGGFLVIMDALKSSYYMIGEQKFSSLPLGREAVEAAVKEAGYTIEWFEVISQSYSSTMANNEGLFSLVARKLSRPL
# [13] = molecular target: Phenylethanolamine N-methyltransferase (Homo sapiens) (UniProt P11086); assay: as above; details: MTase-Glo luminescence, SAH detection, recombinant enzyme; measured here: PNMT max response; stronger effect = lower value
# Chain of Phenylethanolamine N-methyltransferase (Homo sapiens) (P11086 whole entry, looked up): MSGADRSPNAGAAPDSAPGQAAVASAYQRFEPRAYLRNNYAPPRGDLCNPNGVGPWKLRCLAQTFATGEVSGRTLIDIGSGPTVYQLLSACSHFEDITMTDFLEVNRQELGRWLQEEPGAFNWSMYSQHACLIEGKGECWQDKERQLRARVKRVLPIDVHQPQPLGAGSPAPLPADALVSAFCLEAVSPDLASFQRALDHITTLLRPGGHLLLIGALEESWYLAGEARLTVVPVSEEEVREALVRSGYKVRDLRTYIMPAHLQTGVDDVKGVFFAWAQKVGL
structure (smiles),measurement,setting,value
CC[C@@H](C)[C@H]1O[C@]2(CC[C@@H]1C)C[C@@H]1C[C@@H](C/C=C(\C)[C@@H](O[C@H]3C[C@H](OC)[C@@H](O[C@H]4C[C@H](OC)[C@@H](O)[C@H](C)O4)[C@H](C)O3)[C@@H](C)/C=C/C=C3\CO[C@@H]4[C@H](O)C(C)=C[C@@H](C(=O)O1)[C@]34O)O2,outcome,[1],inactive
same,Potency,[2],0.0058 µM (active)
same,Potency,[3],inactive
same,Potency,[4],inactive
c1cnc2c(c1)ccc1cccnc12,Potency,[5],20 µM (active)
same,Potency,[3],inactive
same,Potency,[4],inactive
COc1cc(OC)cc(-c2cc3cnc(N)nc3nc2NC(=O)NC(C)(C)C)c1,Potency,[5],inactive
same,Potency,[3],inactive
same,Potency,[4],inactive
CC1CN(S(=O)(=O)c2cccc3cnccc23)CCN1 (stereo not drawn),Potency,[5],inactive
same,Potency,[3],inactive
same,Potency,[4],inactive
CC(=O)N[C@H](C(=O)O)C(C)(C)SN=O,Potency,[5],inactive
same,Potency,[3],inactive
same,Potency,[4],inactive
O=C(/C=C/c1ccc(O)c(O)c1)OCCc1ccccc1,Potency,[5],inactive
same,Potency,[3],inactive
same,Potency,[4],inactive
CCCCCCCCCCCCCCCCCC(=O)O,outcome,[6],inactive
same,outcome,[7],inactive
same,Potency,[3],inactive
same,Potency,[4],inactive
CO[C@H]1O[C@@H]2O[C@]3(C)CC[C@@H]4[C@@H](C)CC[C@H]([C@H]1C)[C@]24OO3,Potency,[5],inactive
same,Potency,[3],inactive
same,Potency,[4],inactive
NC(=O)C1=CN(C2OC(COP(=O)(O)OP(=O)(O)OC[C@H]3O[C@@H](n4cnc5c(N)ncnc54)[C@H](OP(=O)(O)O)[C@@H]3O)C(O)C2O)C=CC1 (stereo partly drawn),Potency,[5],inactive
same,Potency,[3],inactive
same,Potency,[4],inactive
CCCC(CCC)C(=O)OC1CC2CCC(C1)[N+]2(C)C (stereo not drawn),Potency,[5],inactive
same,Potency,[3],inactive
same,Potency,[4],inactive
CCCCCCCCCCCCCCCCCC(=O)OC(CC(=O)O)C[N+](C)(C)C (stereo not drawn),Potency,[5],inactive
same,Potency,[3],inactive
same,Potency,[4],inactive
CC(C)CC(NP(=O)(O)O[C@@H]1O[C@@H](C)[C@H](O)[C@@H](O)[C@H]1O)C(=O)NC(Cc1c[nH]c2ccccc12)C(=O)O (stereo partly drawn),Potency,[5],inactive
same,Potency,[3],inactive
same,Potency,[4],inactive
O=C1/C(=C/c2ccsc2)CC/C1=C\c1cccs1,Potency,[5],inactive
same,Potency,[3],inactive
same,Potency,[4],inactive
CNCC[C@H](Oc1ccc(C(F)(F)F)cc1)c1ccccc1,Potency,[5],inactive
same,Potency,[3],inactive
same,Potency,[4],inactive
O=C1NC(=O)c2c1c(-c1ccccc1)cc1[nH]c3ccc(O)cc3c21,Potency,[5],inactive
same,Potency,[3],inactive
same,Potency,[4],inactive
C[S+](CC[C@H](N)C(=O)O)C[C@H]1O[C@@H](n2cnc3c(N)ncnc32)[C@H](O)[C@@H]1O (stereo partly drawn),outcome,[8],inactive
same,outcome,[9],inactive
same,outcome,[6],inactive
same,outcome,[7],inactive
O=C1NC(=O)/C(=C/c2ccc3nccnc3c2)S1,Potency,[5],inactive
same,Potency,[3],inactive
same,Potency,[4],inactive
CCCCC#Cc1nc(NC)c2ncn([C@@H]3O[C@H](CO)[C@@H](O)[C@H]3O)c2n1,Potency,[5],inactive
same,Potency,[3],inactive
same,Potency,[4],inactive
OCC1O[C@H]([S-])[C@H](O)[C@@H](O)[C@@H]1O.[Au+] (stereo partly drawn),activity,[10],-38.3%
same,Potency,[11],4.85 µM (active)
same,activity,[12],-21.4%
same,activity,[13],-1.84%
same,Potency,[4],inactive
O=[N+]([O-])c1ccc(CSc2ncnc3c2ncn3[C@@H]2O[C@H](CO)[C@@H](O)[C@H]2O)cc1,Potency,[5],inactive
same,Potency,[3],inactive
same,Potency,[4],inactive
CCCCCCOc1ccccc1C(N)=O,outcome,[1],inactive
same,Potency,[3],inactive
same,Potency,[4],inactive
Fc1cccc(/C=N/N=C/c2cccc(F)c2)c1,Potency,[5],inactive
same,Potency,[3],inactive
same,Potency,[4],inactive
NC[C@@H]1O[C@H](C23CC4CC(CC(C4)C2)C3)Cc2c1ccc(O)c2O,Potency,[5],inactive
same,Potency,[3],inactive
same,Potency,[4],inactive
CC(C)NC[C@H](O)COc1cccc2[nH]ccc12,Potency,[5],inactive
same,Potency,[3],inactive
same,Potency,[4],inactive
CCCN(CC1CC1)c1nc(C)nc(Nc2c(Cl)cc(Cl)cc2Cl)c1Cl,Potency,[5],inactive
same,Potency,[3],inactive
same,Potency,[4],inactive
NCC1OC(O[C@H]2[C@H](O)[C@@H](OC3C(O)C(N)CC(N)C3OC3OC(CO)C(O)C(O)C3N)O[C@@H]2CO)C(N)C(O)C1O (stereo partly drawn),Potency,[5],inactive
same,Potency,[3],inactive
same,Potency,[4],inactive
CC(C)Cc1ccc([C@H](C)C(=O)O)cc1,Potency,[5],inactive
same,Potency,[3],inactive
same,Potency,[4],inactive
CN(C)C(N)=NCCC[C@H](N)C(=O)O,Potency,[5],inactive
same,Potency,[3],inactive
same,Potency,[4],inactive
CC12C(=O)OC(=O)C1(C)C1CCC2O1 (stereo not drawn),Potency,[5],inactive
same,Potency,[3],inactive
same,Potency,[4],inactive
CC(C)(NS(=O)(=O)c1ccc(Oc2ccc(F)cc2)cc1)C(=O)NO,Potency,[5],inactive
same,Potency,[3],inactive
same,Potency,[4],inactive
O=P(O)(O)C(Cl)(Cl)P(=O)(O)O,Potency,[5],inactive
same,Potency,[3],inactive
same,Potency,[4],inactive
N[C@H](CCCP(=O)(O)O)C(=O)O,Potency,[5],inactive
same,Potency,[3],inactive
same,Potency,[4],inactive
OCC1O[C@H](O)C(Cl)C(O)C1O (stereo partly drawn),Potency,[5],inactive
same,Potency,[3],inactive
same,Potency,[4],inactive
O=C(Nc1ccncc1)c1cc([N+](=O)[O-])ccc1Cl,Potency,[5],inactive
same,Potency,[3],inactive
same,Potency,[4],inactive
CN(C)CCC(c1ccc(Cl)cc1)c1ccccn1 (stereo not drawn),Potency,[5],inactive
same,Potency,[3],inactive
same,Potency,[4],inactive
COCCOc1cc2nc[nH]c(=O)c2cc1OCCOC,Potency,[5],inactive
same,Potency,[3],inactive
same,Potency,[4],inactive
CC[C@H]1OC(=O)[C@H](C)C(O[C@H]2C[C@@](C)(OC)[C@@H](O)[C@H](C)O2)[C@H](C)[C@@H](OC2O[C@H](C)C[C@H](N(C)C)[C@H]2O)[C@](C)(O)C[C@@H](C)CN(C)[C@H](C)[C@@H](O)[C@]1(C)O (stereo partly drawn),Potency,[5],inactive
same,Potency,[3],inactive
same,Potency,[4],inactive
O=C(O)c1cc(=O)c2c(Cl)cc(Cl)cc2[nH]1,Potency,[5],inactive
same,Potency,[3],inactive
same,Potency,[4],inactive
O=C(/C=C/c1ccc(O)cc1)c1ccc(O)cc1O,Potency,[5],inactive
same,Potency,[3],inactive
same,Potency,[4],inactive
Clc1ccc(N2CCN(Cc3cc4ccccn4n3)CC2)cc1,Potency,[5],inactive
same,Potency,[3],inactive
same,Potency,[4],inactive
O=C(c1ccc(OCCCc2cnc[nH]2)cc1)C1CC1,Potency,[5],inactive
same,Potency,[3],inactive
same,Potency,[4],inactive

# Reference: PubChem BioAssay (NCATS)
